This note sets out measurements from PubChem BioAssay (Tox21).

Each structure is given as a SMILES string. A number with no mark means an inactive call. Inconclusive results are not listed. Active and inactive are the calls of the source. Unless noted, calls follow the shape of the full dose curve.

The nature of assay [1]: qHTS assay to identify small molecule agonists of the sonic hedgehog signaling (Shh) pathway (AID 1259368).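 Also: NIH/3T3-derived 3T3Gli1-Luc cells carrying a stable Gli1-driven firefly luciferase reporter; series mostly up to about 92 µM; nearly all actives have a fitted effect of over 15% in size.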 The essentials: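 Steps: seed 3T3 Gli1-Luc cells, incubate 4 hr at 37 C, pin-transfer compounds in DMSO alongside a positive control, incubate 24 hr, add luciferase detection reagent, wait 30 min at room temperature, read luminescence.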
(Quantitative high-throughput screening tests each substance at several concentrations.)

Assay [2] in a line: qHTS assay to identify small molecule antagonists of the sonic hedgehog signaling (Shh) pathway (AID 1259369). Also: nearly all actives have a fitted effect of over 45% in size. Also: potency is read from the fitted curve at half-maximal effect. The procedure, abridged: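 Inhibition of Shh signalling is measured as reduced Gli1-response-element firefly luciferase output in an NIH/3T3-derived stable reporter clone stimulated with conditioned medium for 24hr.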
Assay [3] concerns the target Estrogen receptor beta (Homo sapiens) (UniProt Q92731). Briefly: qHTS assay to identify small molecule agonists of the estrogen receptor beta (ER-beta) signaling pathway (AID 1259377; active = well fitted activation curve with a large enough effect in the signal ratio in the repeat runs, not every such curve was filed as active; the % refers to the signal ratio). The essentials: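 Ratiometric beta-lactamase FRET read-out came after 2 h substrate loading at room temperature. It followed 16 h compound treatment at 37C of GripTite HEK293T cells carrying a UAS-bla reporter, plated in 2% charcoal-stripped FBS medium.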

Assay [4] has the same target. Briefly: qHTS assay to identify small molecule antagonists of the estrogen receptor beta (ER-beta) signaling pathway (AID 1259378; active = well fitted inhibition curve with a large enough effect in the signal ratio in the repeat runs, not every such curve was filed as active; the % refers to the signal ratio). The procedure, abridged: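 Antagonist mode: compounds added to beta-lactamase reporter HEK293T ER-beta-UAS cells stimulated with E2 (1nM final), 16 hr at 37C. LiveBLAzer B/G FRET substrate, 2 hours room temperature, fluorescence read-out.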

The nature of assay [5]: qHTS assay to identify small molecule agonists of the androgen receptor (AR) signaling pathway in the presence of an antagonist - cell viability counter screen (AID 1259379; active = well fitted curve in the direction sought with a large enough effect in the repeat runs; an effect the other way counts as inactive or inconclusive;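 also: MDA-kb2 human breast cancer cells carrying an MMTV luciferase reporter; series mostly up to about 92 µM; nearly all actives have a fitted effect of over 25% in size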). The essentials: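 Fluorescence from CellTiter-Fluor, added after 15 hr and read 1 hr later, gave cell viability. Cells were MDA-kb2 exposed to compounds (15 concentrations) in the presence of 3.0uM nilutamide at 37C, 0% CO2.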

A short description of assay [6]: qHTS assay to identify small molecule agonists of the estrogen receptor beta (ER-beta) signaling pathway - cell viability counter screen (AID 1259380; active = well fitted curve in the direction sought with a large enough effect in the repeat runs; an effect the other way counts as inactive or inconclusive; also: nearly all actives have a fitted effect of over 30% in size). The procedure, abridged:
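Same-well viability counter screen. Cells: ER-beta-UAS-bla HEK293T, plated 6 hr before compound, in 2% charcoal-stripped FBS. Compound exposure 16 hr, 37C; viability by CellTiter-Glo luminescence after 30 min at room temperature.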

Assay [7] can be described thus: qHTS assay to identify small molecule antagonists of the estrogen receptor beta (ER-beta) signaling pathway - cell viability counter screen (AID 1259382; active = well fitted curve in the direction sought with a large enough effect in the repeat runs; an effect the other way counts as inactive or inconclusive; also: series mostly up to about 92 µM; nearly all actives have a fitted effect of over 55% in size). The essentials:
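Following a 6 hr plating period, HEK293T cells carrying a UAS-driven beta-lactamase reporter under ER-beta control received compounds and 1nM E2 (final). After 16 hr at 37C and 2 hr substrate loading, CellTiter-Glo luminescence indicated viability.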

For assay [8], the target named is Androgen receptor (Homo sapiens) (UniProt P10275). Briefly: qHTS assay to identify small molecule agonists of the androgen receptor (AR) signaling pathway in the presence of an antagonist (AID 1259381). Also: nearly all actives have a fitted effect of over 15% in size. The procedure, abridged:
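Cells are MDA-kb2 (human breast carcinoma, MMTV-luc, AR/GR responsive). Nilutamide is present at 3.0uM final throughout; compounds are added at 15 concentrations and incubated 16hr at 37C before ONE-Glo luminescence detection.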

For assay [9], the target named is Estrogen receptor (Homo sapiens) (UniProt P03372). In words: qHTS assay to identify small molecule agonists of the estrogen receptor alpha (ER-alpha) signaling pathway in the presence of an antagonist (AID 1259383). Also: top concentration of the series differs between compounds; nearly all actives have a fitted effect of over 15% in size. The essentials:
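Cells are hormone-deprived for 5 days (charcoal-stripped FBS, no phenol red), plated for 24hr, spiked with 10.0nM ICI-182,780, then dosed at 15 concentrations. After 22hr at 37C, ONE-Glo luminescence reports ERE-luciferase activity.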

Assay [10] is described as follows: qHTS assay to identify small molecule agonists or antagonists of the thyroid stimulating hormone receptor (TSHR) signaling pathway - wild type cell line counter screen (AID 1259384). The procedure, abridged:
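Counter screen in untransfected Hek293: compounds (15-point titration, triplicate) plus phosphodiesterase inhibitor Ro20-1724 added after 18 h plating; 30 min RT. Intracellular cAMP via competitive d2/cryptate immunoassay, 1 h incubation.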
% is scaled to controls: 0 for no effect and ±100 for the full control effect.

Androgen receptor (Homo sapiens), sequence (P10275 whole entry, looked up): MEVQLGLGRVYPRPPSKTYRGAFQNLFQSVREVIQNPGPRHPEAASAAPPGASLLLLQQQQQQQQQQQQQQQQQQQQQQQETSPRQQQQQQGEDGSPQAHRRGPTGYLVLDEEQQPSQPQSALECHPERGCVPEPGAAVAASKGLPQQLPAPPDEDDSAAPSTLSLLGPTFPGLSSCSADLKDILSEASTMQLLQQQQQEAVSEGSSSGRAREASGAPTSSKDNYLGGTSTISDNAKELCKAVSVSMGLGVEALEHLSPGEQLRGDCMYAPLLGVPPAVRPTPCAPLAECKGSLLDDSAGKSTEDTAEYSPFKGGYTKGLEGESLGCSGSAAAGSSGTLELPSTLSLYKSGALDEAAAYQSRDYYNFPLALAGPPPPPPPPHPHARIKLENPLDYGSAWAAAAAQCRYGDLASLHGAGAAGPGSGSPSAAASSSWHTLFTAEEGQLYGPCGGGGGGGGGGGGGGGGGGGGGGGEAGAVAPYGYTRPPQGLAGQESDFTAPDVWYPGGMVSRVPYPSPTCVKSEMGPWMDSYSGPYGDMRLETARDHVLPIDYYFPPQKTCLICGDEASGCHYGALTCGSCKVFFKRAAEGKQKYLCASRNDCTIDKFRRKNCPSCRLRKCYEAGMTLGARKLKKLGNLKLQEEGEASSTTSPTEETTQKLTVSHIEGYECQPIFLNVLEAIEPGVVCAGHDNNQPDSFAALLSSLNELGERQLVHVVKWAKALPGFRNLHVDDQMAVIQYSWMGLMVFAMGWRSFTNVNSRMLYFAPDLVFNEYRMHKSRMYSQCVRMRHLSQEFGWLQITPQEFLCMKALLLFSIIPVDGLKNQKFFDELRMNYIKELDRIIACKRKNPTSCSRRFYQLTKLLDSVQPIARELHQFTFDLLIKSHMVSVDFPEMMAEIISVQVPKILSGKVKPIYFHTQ
Estrogen receptor beta (Homo sapiens), sequence (Q92731 whole entry, looked up): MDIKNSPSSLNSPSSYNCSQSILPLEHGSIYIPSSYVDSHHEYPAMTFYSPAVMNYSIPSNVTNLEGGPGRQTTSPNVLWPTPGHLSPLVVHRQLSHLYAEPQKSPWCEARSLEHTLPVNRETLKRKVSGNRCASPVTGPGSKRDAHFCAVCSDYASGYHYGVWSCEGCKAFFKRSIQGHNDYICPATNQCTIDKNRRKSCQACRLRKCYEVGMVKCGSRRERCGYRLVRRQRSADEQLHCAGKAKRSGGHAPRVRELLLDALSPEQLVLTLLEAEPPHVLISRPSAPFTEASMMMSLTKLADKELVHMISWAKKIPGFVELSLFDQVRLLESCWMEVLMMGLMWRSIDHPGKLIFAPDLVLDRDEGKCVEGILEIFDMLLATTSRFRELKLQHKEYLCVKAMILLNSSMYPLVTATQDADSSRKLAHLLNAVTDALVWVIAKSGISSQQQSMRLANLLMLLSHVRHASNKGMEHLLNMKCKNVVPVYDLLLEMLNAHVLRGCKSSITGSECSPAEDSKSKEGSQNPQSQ
Estrogen receptor (Homo sapiens), sequence (P03372 whole entry, looked up): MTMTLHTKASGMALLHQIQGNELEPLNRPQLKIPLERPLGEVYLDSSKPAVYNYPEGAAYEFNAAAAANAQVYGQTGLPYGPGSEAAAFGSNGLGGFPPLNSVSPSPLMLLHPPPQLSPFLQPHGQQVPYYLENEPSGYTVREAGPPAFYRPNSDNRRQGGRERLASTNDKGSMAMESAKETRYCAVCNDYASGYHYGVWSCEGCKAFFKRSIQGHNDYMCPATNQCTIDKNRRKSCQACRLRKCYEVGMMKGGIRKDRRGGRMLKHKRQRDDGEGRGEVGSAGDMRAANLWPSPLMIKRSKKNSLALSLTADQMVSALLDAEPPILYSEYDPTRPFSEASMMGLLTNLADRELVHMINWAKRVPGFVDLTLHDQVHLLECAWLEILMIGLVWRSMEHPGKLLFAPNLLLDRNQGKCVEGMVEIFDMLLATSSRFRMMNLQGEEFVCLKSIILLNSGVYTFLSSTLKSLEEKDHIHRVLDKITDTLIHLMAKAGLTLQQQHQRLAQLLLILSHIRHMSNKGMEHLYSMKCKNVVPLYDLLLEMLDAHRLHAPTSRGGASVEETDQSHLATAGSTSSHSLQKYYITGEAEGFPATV

With `Cc1ccccc1CCl`, the Potency entry in assay [1], in assay [2], in assay [3], in [4], in assay [5] and in [6] was “inactive” in each case. In addition, the Potency result in assay [7] was “inactive”.
Regarding `CCCCN=C=O`, the Potency result in [1], in [2], in assay [3], in assay [4], in assay [5] and in assay [6] was “inactive” throughout. Moreover, the Potency entry in assay [7] was “inactive”.
Turning to `Cc1ccc2ccccc2c1`, the Potency result in assay [1], in assay [2], in [3], in [4], in [5] and in assay [6] was “inactive” throughout. For the same compound, the Potency entry in assay [8], in assay [7] and in assay [9] was “inactive” in each case. For the same compound, the outcome in assay [10] was inactive.
Turning to `O=C(O)c1ccccc1C(=O)Nc1cccc2ccccc12`, the Potency entry in [1], in assay [2], in assay [3] and in assay [4] was “inactive” throughout.
For `Brc1ccccc1`, the Potency result in assay [1], in [2], in assay [3], in [4], in assay [5] and in assay [6] was “inactive” each time. For the same compound, the Potency entry in [8], in assay [7] and in assay [9] was “inactive” throughout.
In the case of `CCOP(=S)(OCC)SCSCC`, the Potency entry in assay [1], in assay [2], in assay [3], in assay [4], in assay [5] and in assay [6] was “inactive” in each case. Moreover, the Potency entry in assay [7] and in assay [9] was “inactive” each time.
For `C[C@@H]1CC[C@H]2[C@@H](C)C(=O)O[C@@H]3O[C@@]4(C)CC[C@@H]1[C@]32OO4`, the Potency result in assay [1], in assay [2], in assay [3], in assay [4], in [5] and in assay [6] was “inactive” each time. The Potency entry in assay [8] and in assay [7] was “inactive” throughout. Also, in assay [10], the compound was called inactive.
As for `Cc1cc(=O)[nH]o1`, the Potency entry in assay [1], in assay [2], in assay [3], in assay [4], in assay [5] and in assay [6] was “inactive” throughout. Moreover, the Potency entry in assay [8], in [7] and in [9] was “inactive” throughout. In addition, the compound was called inactive in [10].
For `[O-][Cl+]O`, the Potency entry in assay [1], in [2], in assay [3], in [4], in assay [5] and in [6] was “inactive” each time. Further, the Potency result in [7] and in [9] was “inactive” throughout.
Turning to `COC(=O)C(Br)CBr` (stereo unspecified), the Potency entry in assay [1], in assay [2], in [3], in assay [4], in assay [5] and in assay [6] was “inactive” each time. Besides, the Potency result in assay [7] and in assay [9] was “inactive” in each case.
Take `COC(C)(C)CCC[C@H](C)C/C=C/C(C)=C/C(=O)OC(C)C`: the Potency entry in assay [1], in assay [2], in assay [3], in [4], in assay [5] and in [6] was “inactive” in each case. In addition, the Potency entry in assay [8] and in [7] was “inactive” throughout. For the same compound, in assay [10], the outcome was inactive.
Turning to `CC(=O)CCC(C)=O`, the Potency entry in assay [1], in assay [2], in assay [3], in [4], in assay [5] and in assay [6] was “inactive” each time. For the same compound, the Potency result in assay [7] and in assay [9] was “inactive” each time.
Turning to `CCO[C@H]1O[C@@H]2OC3(C)CC[C@H]4[C@H](C)CC[C@@H]([C@H]1C)[C@@]24OO3`, the Potency entry in [1], in assay [2], in [3], in assay [4], in [5] and in [6] was “inactive” each time. In addition, the Potency entry in assay [8], in [7] and in assay [9] was “inactive” in each case.
Regarding `CCCCCCC#N`, the Potency entry in assay [1], in assay [2], in assay [3], in [4], in [5] and in [6] was “inactive” throughout. Also, the Potency result in assay [7] and in assay [9] was “inactive” each time. For the same compound, the outcome in assay [10] was inactive.
`ClCc1cccc(Cl)c1`: the Potency result in assay [1], in assay [2], in assay [3], in [4], in assay [5] and in assay [6] was “inactive” throughout. In addition, the Potency entry in assay [8], in [7] and in assay [9] was “inactive” in each case. For the same compound, the outcome in [10] was inactive.
For `CC(C)N(CCC(C(N)=O)(c1ccccc1)c1ccccn1)C(C)C` (stereo unspecified), the Potency result in [1], in assay [2], in [3], in assay [4], in [5] and in assay [6] was “inactive” in each case. In addition, the Potency result in assay [7] is “inactive”.
As for `CCCCCCCCCC(=O)O[C@H]1CC[C@H]2[C@@H]3CCC4=CC(=O)CC[C@@H]4[C@H]3CC[C@]12C`, the Potency result in assay [1], in assay [2], in assay [3], in assay [4], in assay [5] and in assay [6] was “inactive” in each case. Besides, the Potency result in assay [7] and in assay [9] was “inactive” in each case.
For `CN1C(=O)NC(=O)C(C)(C2=CCCCC2)C1=O` (stereo unspecified), the Potency result in [1], in assay [2], in [3], in assay [4], in [5] and in assay [6] was “inactive” throughout. For the same compound, the Potency entry in [7] was “inactive”.
Consider `Cc1ccc(N)cc1C`, for which the Potency result in assay [1], in assay [2], in [3], in [4], in assay [5] and in assay [6] was “inactive” each time. Further, the Potency result in [7] and in assay [9] was “inactive” in each case. For the same compound, the compound was classed as inactive in assay [10].
Turning to `CCBr`, the Potency result in assay [1], in assay [2], in [3], in [4], in assay [5] and in assay [6] was “inactive” in each case. For the same compound, the Potency entry in [7] and in assay [9] was “inactive” in each case. Moreover, the call in [10] was inactive.
Regarding `C[N+](C)(C)CCCl`, the Potency entry in assay [1], in [2], in assay [3], in assay [4], in assay [5] and in [6] was “inactive” each time. Besides, the Potency entry in assay [8], in assay [7] and in assay [9] was “inactive” in each case. Further, the call in assay [10] was inactive.
On to `CCCCCC[N+](=O)[O-]`, for which the Potency result in [1], in assay [2], in assay [3], in assay [4], in assay [5] and in assay [6] was “inactive” throughout. In addition, the Potency entry in assay [8] and in [7] was “inactive” each time.
Consider `C=C(C#N)CCC#N`, for which the Potency result in [1], in [2], in [3], in assay [4], in [5] and in [6] was “inactive” throughout. In addition, the Potency result in [7] and in [9] was “inactive” each time. Besides, in [10], the outcome was inactive.
As for `NCC(CC(=O)O)c1ccc(Cl)cc1` (stereo unspecified), in [1], the activity change was -1.29% [at 0.349 µM, hits give high values]. Moreover, the activity change, negative = inhibition in [2] was 38.7% [at 0.349 µM]. For the same compound, the activation in assay [3] was -2.59% [at 0.348 µM]. Besides, the activity, negative = inhibition in assay [4] was 0.814% [at 0.349 µM]. Moreover, the figures for the activity change, negative = cytotoxicity in assay [5], in [6] and in [7] were 0.676% [at 0.35 µM], 4.02% [at 0.349 µM] and 5.5% [at 0.349 µM], respectively.
`O=C(O)COc1ccc(Cl)cc1`: the Potency result in assay [1], in assay [2], in [3], in assay [4], in [5] and in assay [6] was “inactive” throughout. In addition, the Potency result in [7] and in [9] was “inactive” throughout.
Turning to `Clc1cccc(SC2CCNCC2)n1`, the Potency entry in [1], in [3], in assay [4], in assay [5], in assay [6] and in assay [7] was “inactive” each time. For the same compound, the Potency result in assay [9] was “inactive”. The Potency in [2] was 26.6 µM (active). In addition, in [10], the result was inactive.
